Experimental data taken from PubChem BioAssay (NCATS).
Results filed as inconclusive are left out. Active and inactive are the calls of the source. The call rests on the fitted dose curve; in most records, active means well fitted cell-killing curve with a large enough effect; inconclusive means small, poorly fitted or top-dose-only effect; inactive means flat fitted curve, though single readings scatter.

Experiments:
[1] = Cell Viability - LYMP2-021 (AID 974);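 further: compound exposure lasts 24 hours at 37 °C; nearly all actives have a fitted effect of over 55% in size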; further: potency means the concentration at half of the fitted maximal effect
Method in brief: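 Plate 2500 lymphoblastoid cells per well and incubate 5 hr at 37 C. Add compounds over a concentration range and incubate 24 hr at 37 C. Add CellTiter-Glo, wait 30 min at room temperature, read luminescence.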

[2] = Cell Viability - LYMP2-025 (AID 976); further: series mostly up to about 92 µM
Method in brief: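 Seed 2500 LYMP2-025 cells/well; 5 hr at 37 C; add compound; 24 hr at 37 C; add CellTiter-Glo; 30 min RT; read luminescence. AC50 from Hill-modelled concentration-response.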

[3] = Cell Viability - LYMP2-002 (AID 977);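 further: compound exposure lasted 24 h at 37 °C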; further: potency means the concentration at half of the fitted maximal effect
Method in brief: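 Cytotoxicity is scored as concentration-dependent loss of cellular ATP in a human lymphoblastoid line after 24 hr compound treatment at 37 C. AC50 is obtained by modelling concentration-response data with the Hill equation.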

[4] = Cell Viability - LYMP2-006 (AID 978); further: nearly all actives have a fitted effect of over 60% in size; further: potency means the concentration at half of the fitted maximal effect
Method in brief: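 Human lymphoblastoid cells (LYMP2-006), 2500/well in complete medium, were treated with compound for 24 hr at 37 C. Cellular ATP was read by CellTiter-Glo luminescence after 30 min, and AC50 values came from Hill-equation fits of concentration-response data.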

[5] = Cell Viability - LYMP2-007 (AID 979);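 further: cells exposed to compound for 24 h before reading; nearly all actives have a fitted effect of over 60% in size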; further: potency means the concentration at half of the fitted maximal effect
Method in brief: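 Luminescent ATP signal (CellTiter-Glo) serves as the viability read-out after 24 hr compound treatment of lymphoblastoid cells in complete medium at 37 C. Concentration-response data were fitted to the Hill equation to give AC50 values.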

[6] = Cell Viability - LYMP2-010 (AID 981); further: nearly all actives have a fitted effect of over 55% in size; further: potency means the concentration at half of the fitted maximal effect
Method in brief: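 Luminescent ATP signal (CellTiter-Glo) served as the viability read-out. Cells of the human lymphoblastoid line were treated with compound over a concentration range for 24 hours at 37 C, and AC50 values came from Hill-equation modeling.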

[7] = Cell Viability - LYMP2-012 (AID 982);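 further: cellular ATP by luciferase luminescence where a drop means cytotoxicity; cells exposed to compound for one day before reading; nearly all actives have a fitted effect of over 55% in size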; further: potency means the concentration at half of the fitted maximal effect
[8] = Cell Viability - LYMP2-014 (AID 983); further: nearly all actives have a fitted effect of over 50% in size; further: potency means the concentration at half of the fitted maximal effect
Method in brief: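 Luminescent ATP signal (CellTiter-Glo, 30 min at room temperature) serves as the viability read-out after 24 hr compound exposure at 37 C. Cells were seeded at 2500 per well and settled 5 hr beforehand.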

[9] = Cell Viability - LYMP2-016 (AID 984); further: nearly all actives have a fitted effect of over 55% in size; further: potency means the concentration at half of the fitted maximal effect
Method in brief: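 Human lymphoblastoid LYMP2-016 cells, 2500 per well, treated with compounds for 24 h at 37 C. Viability read as intracellular ATP by CellTiter-Glo luminescence after 30 min at room temperature; AC50 from Hill fits of concentration-response.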

[10] = Cell Viability - LYMP2-018 (AID 985); further: nearly all actives have a fitted effect of over 50% in size; further: potency means the concentration at half of the fitted maximal effect
Method in brief: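 Luminescent ATP signal (CellTiter-Glo, read after 30 min at room temperature) reports viable cells after 24 hr compound treatment at 37 C. Concentration-response data were fitted to the standard Hill equation for AC50.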

Measured: Potency

O=C(O)Cc1cccc2ccccc12
inactive: all assays above

O=c1c(-c2ccc(O)cc2)coc2cc(O)ccc12
not listed: [7]
inactive: all other assays above

O=C(O)c1cc(O)c2c(c1)C(=O)c1cccc(O)c1C2=O
inactive: [6] | [7] | [8] | [9] | [10]

CC(=O)c1ccc(S(=O)(=O)NC(=O)NC2CCCCC2)cc1
inactive: all assays above

CCCCC1C(=O)N(c2ccccc2)N(c2ccccc2)C1=O
inactive: all assays above

O=C1NC(=O)C(c2ccccc2)(c2ccccc2)N1
inactive: all assays above

CC(=O)O[C@]1(C(C)=O)CC[C@H]2[C@@H]3C=C(Cl)C4=CC(=O)[C@@H]5C[C@@H]5[C@]4(C)[C@H]3CC[C@@]21C
inactive: all assays above

O=c1cc(-c2ccc(O)cc2)oc2cc(O)cc(O)c12
inactive: [8]

CC/C(=C(\c1ccccc1)c1ccc(OCCN(C)C)cc1)c1ccccc1
active: [1] 50.1 µM | [3] 39.8 µM | [4] 50.1 µM | [5] 50.1 µM | [6] 50.1 µM | [7] 50.1 µM | [8] 50.1 µM | [9] 39.8 µM | [10] 50.1 µM

CN(C)CCC(c1ccccc1)c1ccccn1 (configuration not stated)
inactive: all assays above

CCCNC(=O)NS(=O)(=O)c1ccc(Cl)cc1
inactive: all assays above

CCn1cc(C(=O)O)c(=O)c2ccc(C)nc21
inactive: all assays above

O=c1c(O)c(-c2ccc(O)cc2)oc2cc(O)cc(O)c12
inactive: all assays above

O=c1[nH]cnc2c1ncn2[C@H]1CC[C@@H](CO)O1
inactive: all assays above

CC1=C(/C=C/C(C)=C/C=C/C(C)=C/C(=O)Nc2ccc(O)cc2)C(C)(C)CCC1
active: [1] 50.1 µM | [4] 50.1 µM | [5] 39.8 µM | [6] 50.1 µM | [7] 39.8 µM | [8] 50.1 µM | [9] 63.1 µM | [10] 50.1 µM
